Data from PubChem BioAssay (NCATS).
Results filed as inconclusive are left out. Unmarked numbers belong to inactive results. Calls of active or inactive are those of the source. Calls follow the shape of the dose curve; as a rule, active = well fitted curve in the direction sought with a large enough effect; inconclusive = small, poorly fitted or top-dose-only effect, or another doubt; inactive = no such curve, though single readings can be large; an effect the other way counts as inactive or inconclusive.

Molecular target: Rap guanine nucleotide exchange factor 3 (Homo sapiens) (UniProt O95398)
Sequence (O95398 whole entry, looked up): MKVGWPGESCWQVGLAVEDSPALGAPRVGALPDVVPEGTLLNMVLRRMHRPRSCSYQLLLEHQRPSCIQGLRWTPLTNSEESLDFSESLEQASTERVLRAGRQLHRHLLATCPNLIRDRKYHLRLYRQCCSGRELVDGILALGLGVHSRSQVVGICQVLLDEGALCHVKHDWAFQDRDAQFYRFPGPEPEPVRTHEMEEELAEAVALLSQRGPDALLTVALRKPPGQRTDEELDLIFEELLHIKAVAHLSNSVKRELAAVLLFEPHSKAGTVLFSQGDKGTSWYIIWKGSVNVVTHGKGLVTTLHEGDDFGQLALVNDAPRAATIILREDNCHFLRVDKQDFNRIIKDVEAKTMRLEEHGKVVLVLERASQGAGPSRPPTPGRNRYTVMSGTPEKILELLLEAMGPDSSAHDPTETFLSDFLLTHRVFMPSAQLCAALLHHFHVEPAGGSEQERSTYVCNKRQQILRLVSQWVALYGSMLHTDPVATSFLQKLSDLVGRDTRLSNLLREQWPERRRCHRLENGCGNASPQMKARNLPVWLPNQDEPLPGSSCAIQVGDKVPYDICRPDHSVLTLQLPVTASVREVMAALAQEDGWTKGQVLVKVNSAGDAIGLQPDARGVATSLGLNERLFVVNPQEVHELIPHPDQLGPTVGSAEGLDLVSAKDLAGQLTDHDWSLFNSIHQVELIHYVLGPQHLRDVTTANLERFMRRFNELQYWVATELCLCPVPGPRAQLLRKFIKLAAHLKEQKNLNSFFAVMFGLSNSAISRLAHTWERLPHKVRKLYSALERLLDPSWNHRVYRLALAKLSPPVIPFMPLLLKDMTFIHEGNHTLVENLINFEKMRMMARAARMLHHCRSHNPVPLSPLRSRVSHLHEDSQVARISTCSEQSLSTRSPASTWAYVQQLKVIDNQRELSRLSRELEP
Test: Confirmatory qHTS for antagonist of cAMP-regulated guanine nucleotide exchange factor 3 (EPAC1) (AID 1645880);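 also: plate controls were DMSO only for no effect and full effect of the ATA control for full effect; nearly all actives have a fitted effect of over 55% in size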
Conditions: EPAC1 Rap1B-BODIPY-GDP exchange, fluorescence; series mostly up to 115 µM; activity, negative = inhibition: at the top concentration
Method in brief: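 Released BODIPY-GDP fluoresces less than Rap1-bound BODIPY-GDP; the signal is followed at 480/540 nm at 5-min intervals over 30 min, after 5 min at room temperature. Reactions contain 100 nM EPAC1, 250 nM RAP1B-BODIPY-GDP and 50 uM GDP; results are normalized to ATA and DMSO.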

Row | Structure (SMILES) | activity, negative = inhibition
1 | COc1cccc(-c2nc3cc(SC)ccc3cc2CN(C(=O)c2sccc2C)C2CC2)c1 | -7.61%
2 | CCOC(=O)[C@H](CCc1ccccc1)N[C@@H](C)C(=O)N1[C@@H](C(=O)O)C[C@@H]2CCC[C@@H]21 | 4.43% [at 62.4 µM]
3 | CC(C)C[C@@H](COc1ccccc1)N1CCN(Cc2ccccc2)CCC1=O | -17.2%
4 | O=C(NCc1ccc(F)cc1)c1ccc2c(=O)n3c(nc2c1)CCCCC3 | -16.8%
5 | Cc1ccc(C)c(N2CCN(C(=O)CCc3nc(-c4ccc(Cl)cc4)no3)CC2)c1 | -29%

Molecular target: Rap guanine nucleotide exchange factor 3 (Homo sapiens) (UniProt O95398)
Test: Confirmatory qHTS for agonist of cAMP-regulated guanine nucleotide exchange factor 3 (EPAC1) (AID 1645881); also: nearly all actives have a fitted effect of over 75% in size; also: potency is read from the fitted curve at half-maximal effect;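 as to activation: EPAC1 catalysed release of BODIPY-GDP from Rap1B seen as fluorescence loss; 100% = effect of cAMP agonist control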
Conditions: EPAC1 Rap1B BODIPY-GDP exchange fluorescence; series mostly up to 154 µM; activation: at the top concentration

Row | Structure (SMILES) | activation | Potency
6 | CCOC(=O)C1CCCN(c2cc(=O)n(C3CCCCC3)c(=O)[nH]2)C1 (stereo not drawn) | 15.5% | 
7 | Cc1cccc(C)c1OCC(=O)N(Cc1ccco1)Cc1ccco1 | 10.8% | 
8 | Cc1ccc(C)n1-c1c(C(=O)NCCC(C)C)sc2ncccc12 | 7.54% | 
9 | CN(C)c1ccc(/C=C/C=C/c2ccnc3ccccc23)cc1 | 5.74% | 
10 | Nc1ccn(C2C=CC(CO)O2)c(=O)n1 (stereo not drawn) | 11.5% | 
11 | COc1ccccc1CNC(=O)CSc1ccc(-c2cccs2)nn1 | 20.7% | 
12 | COc1ccccc1N1CCN(c2ccc3c(c2)S(=O)(=O)c2cccc(C(=O)NCC4CC4)c2C3=O)CC1 | -3.28% | 
13 | O=C(NCCN1CCCC1)C(c1ccccc1)c1ccccc1 | 3.28% | 
14 | COc1cc2c3nnc(-c4ccccc4)c-3cn(Cc3ccc(F)cc3)c2cc1OC | 18.8% | 
15 | O=C(/C=C/c1ccccc1)c1cc(Br)ccc(=O)c1O | 20.8% | 
16 | COc1ccc(C(=O)NC2CCCc3ccccc32)c(OC)c1OC (stereo not drawn) | 21.6% | 
17 | CCc1ccccc1NC(=O)CCC(=O)N1CCN(C(C)=O)CC1 | -5.27% | 
18 | O=C(C[n+]1cccc2cc(Cl)ccc21)c1ccc(Br)cc1 | -8.04% | 
19 | Cn1cccc1-c1cc(C(=O)N/N=C/c2ccc(F)cc2)[nH]n1 | 6.01% | 
20 | O=C(C[N+]12CN3CN(CN(C3)C1)C2)c1ccc(I)cc1 | 7.28% | 
21 | CC(C)CC1C(=O)N(Cc2cn(CCC3OCCCO3)nn2)CCS(=O)(=O)N1Cc1ccc(-c2ccc(F)cc2)cc1 (stereo not drawn) | 12.5% | 
22 | O=C1C[C@H]2C=CCc3cccc(c32)CN1Cc1ccc(Cl)cc1 | 4.46% | 
23 | COC(=O)c1cn(C(=O)c2ccc(OC)cc2)c2ccccc12 | 28.9% | 
24 | CC[C@H]1c2[nH]c3ccc(C(C)C)cc3c2[C@@H]2CCN3C(=O)CCC[C@H]1[C@H]23 | -6.28% | 
25 | COc1ccc(NC(=O)Cn2c(SCc3cc(C)ccc3C)nc3ccncc32)c(OC)c1OC | 5.59% | 

Row | Structure (SMILES) | activation | Potency
26 | C#C[C@]1(OC(C)=O)CCC2C3CCC4=CC(=O)CC[C@@H]4C3CC[C@@]21C (stereo partly drawn) | -6.37% | 
27 | COc1ccc(-c2nc3cc(C)ccc3cc2CN(C(=O)c2cccs2)C2CC2)cc1OC | 2.18% | 
28 | COc1cc(C(=O)N(Cc2cc3ccc(C)cc3nc2N(C)C)C2CC2)cc(OC)c1OC | 2.57% | 
29 | COc1ccc(SC[C@H](C)CN2CC[C@H](C)CCC2=O)cc1 | 9.39% | 
30 | N#Cc1cc(NC(=O)c2ccc(Cl)cc2)ccc1Sc1ccccc1 | 11.3% | 
31 | CN(C)CCNC(=O)c1cccc(-c2cnc3c(NC=O)cc(-c4cccc(C(F)(F)F)c4)cn23)c1 | 8.67% | 
32 | CCN(CC)c1ccc2cc(-c3nc(-c4ccccc4F)no3)c(=O)oc2c1 |  | 50.1 µM (active)
33 | COc1cccc(C(=O)N(Cc2cc3ccc(C)cc3nc2N(C)C)C2CC2)c1OC | 2.85% | 
34 | COc1ccc(C(C[N+](=O)[O-])c2c(C)cc3ccccn23)c(OC)c1 (stereo not drawn) | 13.1% | 
35 | C1=Cc2ccccc2/C1=C\c1ccc2c(c1)OCO2 | -7.19% | 
36 | CCOC(=O)C1=CCN(S(=O)(=O)c2ccc(C)cc2)C1c1cccs1 (stereo not drawn) | 15.2% | 
37 | CC(C(=O)Nc1ccccc1C(F)(F)F)n1nc(-c2ccccc2)c2c(c1=O)CCCC2 (stereo not drawn) | 5.59% | 
38 | CCCCCn1c(C)c2c(OCC)cccc(=O)c2c1C | 8.37% | 
39 | C(=C\c1nccc2ccccc12)/c1ccc(N2CCOCC2)cc1 | 3.54% | 
40 | COc1cccc(-c2nc3cc(SC)ccc3cc2CN(C(=O)c2sccc2C)C2CC2)c1 | 3.35% | 
41 | CCOC(=O)[C@H](CCc1ccccc1)N[C@@H](C)C(=O)N1[C@@H](C(=O)O)C[C@@H]2CCC[C@@H]21 | 7.06% [at 83.5 µM, 100% = cAMP control response] | 
42 | CC(C)C[C@@H](COc1ccccc1)N1CCN(Cc2ccccc2)CCC1=O | 11.8% | 
43 | O=C(NCc1ccc(F)cc1)c1ccc2c(=O)n3c(nc2c1)CCCCC3 | -2.74% | 
44 | Cc1ccc(C)c(N2CCN(C(=O)CCc3nc(-c4ccc(Cl)cc4)no3)CC2)c1 | 2.15% | 

Molecular target: Rap guanine nucleotide exchange factor 4 (Homo sapiens) (UniProt Q8WZA2)
Sequence (Q8WZA2 whole entry, looked up): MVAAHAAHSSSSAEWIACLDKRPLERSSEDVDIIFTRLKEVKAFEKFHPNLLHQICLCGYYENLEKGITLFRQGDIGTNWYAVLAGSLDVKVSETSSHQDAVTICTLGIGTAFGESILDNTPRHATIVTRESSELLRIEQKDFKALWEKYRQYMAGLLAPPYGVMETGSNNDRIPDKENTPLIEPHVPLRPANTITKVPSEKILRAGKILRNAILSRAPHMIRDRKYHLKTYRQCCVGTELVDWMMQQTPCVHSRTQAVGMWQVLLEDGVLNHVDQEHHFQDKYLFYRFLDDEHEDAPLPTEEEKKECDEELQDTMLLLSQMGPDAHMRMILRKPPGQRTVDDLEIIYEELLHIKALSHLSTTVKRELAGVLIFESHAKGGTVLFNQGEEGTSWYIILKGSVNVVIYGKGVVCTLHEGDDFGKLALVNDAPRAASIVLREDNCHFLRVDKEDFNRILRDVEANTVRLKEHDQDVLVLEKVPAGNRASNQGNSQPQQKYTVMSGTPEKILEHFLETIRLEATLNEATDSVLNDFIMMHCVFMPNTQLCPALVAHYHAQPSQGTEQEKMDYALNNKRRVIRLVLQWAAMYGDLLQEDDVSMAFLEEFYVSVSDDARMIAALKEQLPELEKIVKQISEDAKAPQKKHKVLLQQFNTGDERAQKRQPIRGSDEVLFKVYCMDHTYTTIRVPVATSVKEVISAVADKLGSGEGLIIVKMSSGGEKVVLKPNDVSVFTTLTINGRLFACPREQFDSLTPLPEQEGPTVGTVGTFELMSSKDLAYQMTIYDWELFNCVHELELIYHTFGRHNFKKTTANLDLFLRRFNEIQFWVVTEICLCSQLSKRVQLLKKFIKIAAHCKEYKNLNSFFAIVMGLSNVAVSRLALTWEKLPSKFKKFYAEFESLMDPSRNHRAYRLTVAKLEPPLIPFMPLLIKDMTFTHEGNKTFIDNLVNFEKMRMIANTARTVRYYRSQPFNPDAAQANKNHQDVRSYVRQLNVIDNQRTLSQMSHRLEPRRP
Test: Confirmatory qHTS for agonist of cAMP-regulated guanine nucleotide exchange factor 4 (EPAC2) (AID 1645884);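 also: nucleotide exchange releases bodipy-GDP from Rap1 and this lowers its fluorescence; nearly all actives have a fitted effect of over 65% in size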; also: potency is read from the fitted curve at half-maximal effect; as to activation: % is scaled to controls: 0 for no effect and ±100 for the full control effect
Conditions: EPAC2 GEF activity, Rap1B-BODIPY-GDP fluorescence; series mostly up to 154 µM; activation: at the top concentration

Row | Structure (SMILES) | activation | Potency
45 | CCOC(=O)C1CCCN(c2cc(=O)n(C3CCCCC3)c(=O)[nH]2)C1 (stereo not drawn) | 2.95% | 
46 | Cc1cccc(C)c1OCC(=O)N(Cc1ccco1)Cc1ccco1 | 29.4% [at 83.8 µM, percent relative to cAMP agonist control] | 
47 | Cc1ccc(C)n1-c1c(C(=O)NCCC(C)C)sc2ncccc12 | 8.19% [at 83.8 µM, percent relative to cAMP agonist control] | 
48 | CN(C)c1ccc(/C=C/C=C/c2ccnc3ccccc23)cc1 | 5.98% | 
49 | Nc1ccn(C2C=CC(CO)O2)c(=O)n1 (stereo not drawn) | 0% | 
50 | COc1ccccc1CNC(=O)CSc1ccc(-c2cccs2)nn1 | 0% | 
51 | COc1ccccc1N1CCN(c2ccc3c(c2)S(=O)(=O)c2cccc(C(=O)NCC4CC4)c2C3=O)CC1 | -1.02% | 
52 | O=C(NCCN1CCCC1)C(c1ccccc1)c1ccccc1 | -7.31% | 
53 | COc1cc2c3nnc(-c4ccccc4)c-3cn(Cc3ccc(F)cc3)c2cc1OC | 3.13% | 
54 | O=C(/C=C/c1ccccc1)c1cc(Br)ccc(=O)c1O | 22.4% | 
55 | COc1ccc(C(=O)NC2CCCc3ccccc32)c(OC)c1OC (stereo not drawn) | 0% [at 17.1 µM, percent relative to cAMP agonist control] | 
56 | CCc1ccccc1NC(=O)CCC(=O)N1CCN(C(C)=O)CC1 | 0% | 
57 | O=C(C[n+]1cccc2cc(Cl)ccc21)c1ccc(Br)cc1 | 17% | 
58 | Cn1cccc1-c1cc(C(=O)N/N=C/c2ccc(F)cc2)[nH]n1 | -2.5% [at 17.1 µM, percent relative to cAMP agonist control] | 
59 | O=C(C[N+]12CN3CN(CN(C3)C1)C2)c1ccc(I)cc1 | 17.2% | 
60 | CC(C)CC1C(=O)N(Cc2cn(CCC3OCCCO3)nn2)CCS(=O)(=O)N1Cc1ccc(-c2ccc(F)cc2)cc1 (stereo not drawn) | 14% | 
61 | O=C1C[C@H]2C=CCc3cccc(c32)CN1Cc1ccc(Cl)cc1 | 14.7% | 
62 | COC(=O)c1cn(C(=O)c2ccc(OC)cc2)c2ccccc12 |  | 31.6 µM (active)
63 | CC[C@H]1c2[nH]c3ccc(C(C)C)cc3c2[C@@H]2CCN3C(=O)CCC[C@H]1[C@H]23 | -4.56% | 
64 | COc1ccc(NC(=O)Cn2c(SCc3cc(C)ccc3C)nc3ccncc32)c(OC)c1OC | -3.73% [at 83.8 µM, percent relative to cAMP agonist control] | 

Row | Structure (SMILES) | activation | Potency
65 | C#C[C@]1(OC(C)=O)CCC2C3CCC4=CC(=O)CC[C@@H]4C3CC[C@@]21C (stereo partly drawn) | 3.15% | 
66 | COc1ccc(-c2nc3cc(C)ccc3cc2CN(C(=O)c2cccs2)C2CC2)cc1OC | 8.75% | 
67 | COc1cc(C(=O)N(Cc2cc3ccc(C)cc3nc2N(C)C)C2CC2)cc(OC)c1OC | -4.72% | 
68 | COc1ccc(SC[C@H](C)CN2CC[C@H](C)CCC2=O)cc1 | 15.1% | 
69 | N#Cc1cc(NC(=O)c2ccc(Cl)cc2)ccc1Sc1ccccc1 | 11% | 
70 | CN(C)CCNC(=O)c1cccc(-c2cnc3c(NC=O)cc(-c4cccc(C(F)(F)F)c4)cn23)c1 | 0% | 
71 | CCN(CC)c1ccc2cc(-c3nc(-c4ccccc4F)no3)c(=O)oc2c1 |  | 5.01 µM (active)
72 | COc1cccc(C(=O)N(Cc2cc3ccc(C)cc3nc2N(C)C)C2CC2)c1OC | 24.6% | 
73 | COc1ccc(C(C[N+](=O)[O-])c2c(C)cc3ccccn23)c(OC)c1 (stereo not drawn) | 7.09% [at 17.1 µM, percent relative to cAMP agonist control] | 
74 | C1=Cc2ccccc2/C1=C\c1ccc2c(c1)OCO2 | 4.46% | 
75 | CCOC(=O)C1=CCN(S(=O)(=O)c2ccc(C)cc2)C1c1cccs1 (stereo not drawn) | 5.63% [at 17.1 µM, percent relative to cAMP agonist control] | 
76 | CC(C(=O)Nc1ccccc1C(F)(F)F)n1nc(-c2ccccc2)c2c(c1=O)CCCC2 (stereo not drawn) | -35.1% [at 83.8 µM, percent relative to cAMP agonist control] | 
77 | CCCCCn1c(C)c2c(OCC)cccc(=O)c2c1C | 7.02% [at 17.1 µM, percent relative to cAMP agonist control] | 
78 | C(=C\c1nccc2ccccc12)/c1ccc(N2CCOCC2)cc1 | 29% | 
79 | COc1cccc(-c2nc3cc(SC)ccc3cc2CN(C(=O)c2sccc2C)C2CC2)c1 | 2.97% | 
80 | CCOC(=O)[C@H](CCc1ccccc1)N[C@@H](C)C(=O)N1[C@@H](C(=O)O)C[C@@H]2CCC[C@@H]21 | 14.7% [at 83.8 µM, percent relative to cAMP agonist control] | 
81 | CC(C)C[C@@H](COc1ccccc1)N1CCN(Cc2ccccc2)CCC1=O | 4.45% | 
82 | O=C(NCc1ccc(F)cc1)c1ccc2c(=O)n3c(nc2c1)CCCCC3 | -12.1% | 
83 | Cc1ccc(C)c(N2CCN(C(=O)CCc3nc(-c4ccc(Cl)cc4)no3)CC2)c1 | -2.07% | 
